# Compound activity as filed in PubChem BioAssay.
# Sampled rows, rich in hits. Any-hit rate of the full collection: about 3%.
# SARS PLpro yeast: blocks SARS-CoV papain-like protease in a yeast assay; S. cerevisiae expressing SARS-CoV PLpro, growth rescue; Potency, µM (titrated, usually from 32.9 µM), inactives show at the highest dose activity, positive = growth rescue, hits mostly activators; actives 0.19% (n = 330,000); calls by dose curve; further: 0% is about no effect; nearly all actives have a fitted effect of over 55% in size
# Sm TGR block: inhibitors of Schistosoma mansoni thioredoxin glutathione reductase; purified TGR, DTNB reduction, TNB absorbance 405 nm; Potency, µM (series often up to 114 µM), without a hit: at the top dose activity change, negative = inhibition, hits mostly inhibitors; actives 3% (n = 360,000); Q962Y6; active means well fitted inhibition curve with a large enough effect; inconclusive means small, poorly fitted or top-dose-only effect; inactive means no such curve, though single readings can be large or run the other way; further: on the % scale 0 is the no-effect control and ±100 the full control effect; nearly all actives have a fitted effect of over 60% in size
#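 Kinetic colorimetric format: TGR-catalysed, NADPH-driven DTNB reduction monitored via TNB absorbance. Enzyme dispensed at 20 nM; compound exposure 15 min at room temperature before reaction start.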
# The depositor's hits bear a star; ? = inconclusive; . = no result given. Potency means the concentration at half of the fitted maximal effect.
SMILES,SARS PLpro yeast,Sm TGR block
COc1cccc(N2C(=O)NC(=O)/C(=C/c3ccc4c5c(cccc35)CC4)C2=O)c1,-14%,25µM*
CCOCCc1nn2c(=O)cc(COC(=O)c3ccccc3OC)nc2s1,.,-4%
COc1ccc(OC)c(NC(=O)Cn2ccc3ccccc3c2=O)c1,.,18%
Fc1ccc(C2Nc3cccc4cccc(c34)N2)cc1,2%,18µM*
CCCCCn1c(CCNC(=O)c2cccc(C)c2)nc2ccccc21,.,6%
CCOC(=O)CNC(=O)CSc1cn(CC(=O)N2CCCCCC2)c2ccccc12,.,5%
COCCNC(=O)c1ccc(CS(=O)(=O)c2ccccc2OC)o1,3%,32µM*
O=C(CS(=O)c1ccccc1[N+](=O)[O-])Oc1ccc(Br)cc1 (centres undefined),-7%,25µM*
CCNC(=S)NS(=O)(=O)c1ccc(C)cc1,-13%,-9%
CCOC(=O)C1=C(CC)OC(N)=C(C#N)C1c1ccc(OC)c(OC)c1OC (centres undefined),1%,?
Cc1c(Cl)cccc1NC(=O)CSc1ncnc2c1sc1ccccc12,.,-1%
CC(C)CCN(Cc1ccco1)C(=O)c1cc2c(Cl)nc3ccccc3c2s1,.,-14%
CN(CC1CCOCC1)C(=O)CC1C(=O)NCCN1Cc1cccc(C(F)(F)F)c1 (centres undefined),1%,45µM*
Cc1cc(Nc2cccc(F)c2)n2nc(-c3ccco3)nc2n1,.,-32%
Cc1ccccc1NC1=CC(=O)CC(C)(C)C1,-13%,-14%
Cc1ccccc1/C=C(\C#N)c1nc(-c2ccc(Cl)cc2)cs1,.,11%
CCC(=O)Nc1cc(-c2cn3cccnc3n2)ccc1OC,.,17%
CCN1CCN(Cc2c(O)ccc3c(=O)c(Oc4ccccc4C(C)C)c(C(F)(F)F)oc23)CC1,.,-28%
COc1ccc(NC(=O)c2ccc(NC(=O)CCS(=O)(=O)c3cccs3)cc2)cc1Cl,.,4%
Cc1ccccc1CN1CCc2nc(Nc3ccc4c(c3)OCCO4)ncc2C1,.,9%
Cc1ccccc1N1C(=O)NC(=O)/C(=C/c2ccc(N3CCOCC3)o2)C1=O,0%,22µM*
O=C(C1=C[C@@H](c2ccccc2)C[C@@H](OCc2ccc(CO)cc2)O1)N1CCN(Cc2ccc3c(c2)OCO3)CC1,-2%,-9%
Cc1ccc(OC(=O)CN2C(=O)c3ccccc3C2=O)cc1C,0%,-4%
N#Cc1ccccc1NC(=O)COC(=O)c1cccs1,1%,.
CCCCc1nc(S(=O)(=O)c2ccc(Cl)cc2)c(N2CCOCC2)o1,13%,7.9µM*
SMILES,SARS PLpro yeast,Sm TGR block
Cc1ccc(C)c(NC(=S)NNC(=O)c2csc(C)c2C)c1,-7%,-2%
CCN1C(=O)c2cccc3c(S(=O)(=O)NCc4ccccc4)ccc1c23,1%,-5%
Cc1ccc(S(=O)(=O)Cc2ccc(C(=O)NCc3ccc4c(c3)OCO4)o2)cc1,6%,25µM*
O=C(NCC(=O)N(Cc1ccco1)C(C(=O)NC1CCCC1)c1ccncc1)c1cccs1 (centres undefined),8%,35µM*
O=C(NCc1ccncc1)c1cccc(S(=O)(=O)N2CCc3ccccc32)c1,-3%,28µM*
Cc1cc(C)c2c(n1)sc1c(=O)n(-c3ccccc3C(F)(F)F)nnc12,.,-5%
O=C(Nn1c(O)c(C=C2N=c3ccccc3=N2)sc1=S)c1ccccc1Cl,19%,-13%
CCc1ccc(-n2nc(C)c3c(C)cc(=O)n(CC(=O)Nc4ccc(OC)c(OC)c4)c32)cc1,.,-4%
CCOc1ccc(CNC(=O)CCC(=O)N2CC3CCCN3c3ccccc32)cc1 (centres undefined),.,4%
O=C(CCN1CCC(c2ccccc2)C1)c1ccc2c(c1)OCCO2 (centres undefined),1%,0.1µM*
Cc1ccc(S(=O)(=O)NNC(=S)NCC2CCCO2)cc1 (centres undefined),-5%,13µM*
CC1(C)Cc2c(C#N)c(N3CCCC3)nc(-c3ccco3)c2CO1,0%,3.5µM*
N#Cc1nc(COc2ccccc2F)oc1NCc1ccc(F)cc1,-4%,25µM*
O=C(CCN1CCCC1Cc1ccccc1)c1ccc2c(c1)OCCO2 (centres undefined),.,0.32µM*
COc1ccc(OC)c(CN2CCC(N3CCC(C(=O)NC4CC4)CC3)CC2)c1,-4%,0%
COc1ccc(Cn2c(=O)n(-c3ccc(F)c(Cl)c3)c(=O)c3c2c2cc(OC)ccc2n3C)cc1,.,1%
CN(C)c1ccc(C(=O)NCC(c2cccs2)N2CCOCC2)cc1 (centres undefined),3%,.
N#CC1=C(N)C2=CCCC[C@H]2[C@H](c2ccccc2)C1(C#N)C#N,-7%,45µM*
O=C(CCl)N(CCc1ccccc1)CCc1ccccc1,-18%,13µM*
Cc1ccc(N(C(=O)c2cccc(C)c2)S(=O)(=O)c2ccc(Cl)cc2)cc1,.,-1%
CC(=O)n1cc(N(C(=O)CCl)c2ccc(C)cc2)c2ccccc21,-2%,0.71µM*
CCOC(=O)c1c(C)[nH]c(C)c1S(=O)(=O)NCC(=O)N1CCN(c2ccccc2OC)CC1,.,5%
O=C(CSc1nnc(-c2cccs2)n1Cc1ccco1)Nc1ccc2c(c1)OCO2,2%,-9%
O=S(=O)(NCCN1CCOCC1)c1ccc2ccccc2c1,3%,.
Cc1cccc(CNC(=O)c2ccc3oc(=O)n(Cc4ccccc4)c3c2)c1,.,6%
SMILES,SARS PLpro yeast,Sm TGR block
CCCCS(=O)(=O)/C=C\C=C/S(=O)(=O)CCCC,-33%,2.2µM*
Cc1cc(C)c2[nH]c(=O)c(CN(CC3CCCO3)C(=S)NCc3ccco3)cc2c1 (centres undefined),3%,-5%
Cn1cc(C(=O)N/N=C/C2=C(N3CCOCC3)C(=C\c3ccccc3)/CC2)ccc1=O,-30%,-13%
Cc1c(CNC(C)CCc2ccccc2)c(C(=O)O)c(C)n1Cc1ccc(F)cc1Cl (centres undefined),.,0%
CCOC(=O)c1c(NC(=S)Nc2ccccc2)sc2c1CC(C)(C)SC2,0%,?
Oc1ccc2ccccc2c1C=Nc1ccccc1Br,1%,-23%
CN(C)c1ncc(S(=O)(=O)c2ccc(Cl)cc2)c(-c2ccccc2)n1,-18%,13%
COCCN(C(=O)CCc1nnc(Cc2c[nH]c3ccccc23)o1)C(C)C,4%,20µM*
Cc1ccccc1OCC(=O)Nc1ccc(-c2nc3cc(Cl)cc(Cl)c3o2)cc1,.,5%
Cc1ccc2oc(=O)n(CCNC(=O)Nc3ccc(Cl)cc3)c2c1,.,5%
Cn1c(SCC(=O)N2CCCc3ccccc32)ncc(C(=O)Nc2ccc(Cl)cc2)c1=O,.,-3%
O=C(COC(=O)/C=C/c1ccco1)Nc1ccccc1,-6%,56µM*
C/C=C(/C)C(=O)Nc1cccc(C2=NOC3(C2)C[C@H](C(N)=O)N(C(=O)Cc2ccc([N+](=O)[O-])cc2)C3)c1 (some centres undefined),1%,2%
CNC(=S)N/N=C/c1ccc2c(c1)OCCO2,2%,-17%
CCN(CC)c1ccc(NC(=O)COCc2cc(-c3ccc4c(c3)OCO4)on2)c(C)c1,.,3%
O=C1OC(Nc2ccc3c(c2)OCO3)c2ccccc21 (centres undefined),0%,8.9µM*
O=C1NC(c2ccccn2)Nc2sc3c(c21)CCC3 (centres undefined),3%,32µM*
